ChEMBL document CHEMBL3988442, “University of Dundee, Small-Polar-MMV Screening Library” (2021)

Target: T1, Methionyl-tRNA synthetase, putative (Leishmania donovani (strain BPK282A1)) (UniProt E9BF75)
T1 sequence (whole entry): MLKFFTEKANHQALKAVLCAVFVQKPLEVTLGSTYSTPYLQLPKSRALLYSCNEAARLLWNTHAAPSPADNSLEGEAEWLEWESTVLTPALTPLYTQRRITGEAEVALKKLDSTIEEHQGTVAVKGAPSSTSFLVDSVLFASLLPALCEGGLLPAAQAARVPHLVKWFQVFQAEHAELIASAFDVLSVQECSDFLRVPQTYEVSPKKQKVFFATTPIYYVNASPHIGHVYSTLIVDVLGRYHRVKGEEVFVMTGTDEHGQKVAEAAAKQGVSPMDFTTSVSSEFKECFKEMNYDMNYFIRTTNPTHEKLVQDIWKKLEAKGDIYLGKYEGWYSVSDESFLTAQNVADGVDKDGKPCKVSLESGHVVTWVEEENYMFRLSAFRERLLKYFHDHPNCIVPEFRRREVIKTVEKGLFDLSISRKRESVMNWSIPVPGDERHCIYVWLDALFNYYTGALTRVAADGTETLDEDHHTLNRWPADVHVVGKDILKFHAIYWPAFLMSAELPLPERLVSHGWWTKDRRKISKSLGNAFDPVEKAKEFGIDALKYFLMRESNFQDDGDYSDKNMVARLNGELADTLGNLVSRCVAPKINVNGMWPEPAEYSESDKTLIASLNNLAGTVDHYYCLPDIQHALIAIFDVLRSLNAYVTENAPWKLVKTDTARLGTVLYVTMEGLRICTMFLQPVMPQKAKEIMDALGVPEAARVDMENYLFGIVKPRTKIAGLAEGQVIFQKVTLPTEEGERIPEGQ
Experiment: Leishmania donovani Methionine tRNA synthetase (LdMetRS):v7. Dose response assay
Type: functional
Design: conc 80 nM, time 150 minutes

Cc1nc(N2CC[C@@H](O)C2)c2c3c(sc2n1)CCCC3
PXC50 (MAX_EFFECT 8.838383838): < 4
PXC50 (MAX_EFFECT 10.20408163): < 4

Cc1nc(N2CC[C@@H](O)C2)c2c(-c3cccs3)csc2n1
PXC50 (MAX_EFFECT -2.07253886): < 4
PXC50 (MAX_EFFECT -3.723404255): < 4

Fc1cccc(OC[C@@H]2CCCN2)c1Oc1ccc(Cl)cc1
PXC50 (MAX_EFFECT 8.488612836): < 4
PXC50 (MAX_EFFECT 13.00639659): < 4

NC(=O)C1CN(c2nc(C3CC3)nc3sc4c(c23)CCCC4)CCO1 (stereo not given)
PXC50 (MAX_EFFECT 5.699481865): < 4
PXC50 (MAX_EFFECT 7.446808511): < 4

N[C@H](COc1cccc(F)c1Oc1ccc(Cl)cc1)c1ccccc1
PXC50 (BOTTOM 4.511954534, HILLSLOPE 1.875524354, MAX_EFFECT 67.28778468, TOP 93.68195714): 4.2
PXC50 (BOTTOM -3.133728258, HILLSLOPE 1.050142996, MAX_EFFECT 53.9445629, TOP 100.0): 4.1

OB1OCc2cc(C(F)(F)F)ncc21
PXC50 (MAX_EFFECT 8.490566038): < 4
PXC50 (MAX_EFFECT 11.87214612): < 4

Nc1noc2ccc(-c3cnc4ccc(NCc5ccccn5)nn34)cc12
PXC50 (MAX_EFFECT 7.291666667): < 4
PXC50 (MAX_EFFECT 11.84210526): < 4

COCCNc1nc(-c2ccc(C)cc2)cc(C(F)(F)F)n1
PXC50 (MAX_EFFECT 7.978723404): < 4
PXC50 (MAX_EFFECT 8.29015544): < 4

Cc1nc(NCCC(C)C)c2c3c(sc2n1)CCCC3
PXC50 (MAX_EFFECT 30.4): < 4
PXC50 (MAX_EFFECT 33.86243386): < 4

Cc1nc(N(C)CC(=O)Nc2cc(C)on2)c2c3c(sc2n1)CCC3
PXC50 (MAX_EFFECT 9.844559585): < 4
PXC50 (MAX_EFFECT 10.63829787): < 4

Cc1nc(N2CCN(CCO)CC2)c2c(-c3ccccc3)csc2n1
PXC50 (MAX_EFFECT 6.12244898): < 4
PXC50 (MAX_EFFECT 9.848484848): < 4

COc1cccc(-c2cc(C(F)(F)F)nc(N3CCOCC3)n2)c1
PXC50 (MAX_EFFECT 8.510638298): < 4
PXC50 (MAX_EFFECT 10.3626943): < 4

Cc1sc2nc(C(F)(F)F)nc(N3CCN(C)CC3)c2c1C
PXC50 (MAX_EFFECT 6.788511749): < 4
PXC50 (MAX_EFFECT 7.049608355): < 4

FC1(F)CCN(Cc2cccnc2)CC12CCN(c1cnccn1)C2 (stereo not given)
PXC50 (MAX_EFFECT 4.081632653): < 4
PXC50 (MAX_EFFECT 6.355140187): < 4

Cc1c(C(=O)NC2CCCC2)ccc2ccc(N3CCN(S(C)(=O)=O)CC3)n12
PXC50 (MAX_EFFECT 3.645833333): < 4
PXC50 (MAX_EFFECT 10.0877193): < 4

Cc1sc2nc(CCN)nc(N3CCC(N4CCCC4)CC3)c2c1C
PXC50 (MAX_EFFECT 14.62140992): < 4
PXC50 (MAX_EFFECT 16.44908616): < 4

Cn1ncc2c(OCCO)nc(Nc3ccc(F)c(F)c3)nc21
PXC50 (MAX_EFFECT 18.30188679): < 4
PXC50 (MAX_EFFECT 21.91780822): < 4

CCc1nc(NCCCN(C)C)c2cc(CC)sc2n1
PXC50 (MAX_EFFECT 9.547738693): < 4
PXC50 (MAX_EFFECT 12.53071253): < 4

NC(=O)c1ccc(Cl)cc1Cl
PXC50 (MAX_EFFECT 4.967602592): < 3
PXC50 (MAX_EFFECT 16.92015209): < 3

CNS(=O)(=O)c1cc(C(C)C)c(Br)cc1C(C)C
PXC50 (MAX_EFFECT 9.649122807): < 4
PXC50 (MAX_EFFECT 14.58333333): < 4

Cc1sc2nc(-c3cccnc3)nc(NCCN3CCOCC3)c2c1C
PXC50 (MAX_EFFECT 3.015075377): < 4
PXC50 (MAX_EFFECT 4.668304668): < 4

Cc1nc(O)cc(C2CCN(c3nc(C)nc4sccc34)CC2)n1
PXC50 (MAX_EFFECT 2.659574468): < 4
PXC50 (MAX_EFFECT 5.699481865): < 4

CCN(CC)c1ccc2ccc(C(=O)N(CCOC)CCOC)cn12
PXC50 (MAX_EFFECT 40.55555556): < 4
PXC50 (MAX_EFFECT 42.72300469): < 4

CC(C)C[C@H](N)C(=O)Nc1cccnc1Oc1ccc(Cl)cc1
PXC50 (MAX_EFFECT 2.186878728): < 4
PXC50 (MAX_EFFECT 7.568807339): < 4

CC[C@H](C)[C@H](Nc1nc(C)nc2sc3c(c12)CCCC3)C(=O)O
PXC50 (MAX_EFFECT 21.80851064): < 4
PXC50 (MAX_EFFECT 23.31606218): < 4

CCN1CCN(c2nc(-c3cccc(OC)c3)cc(C(F)(F)F)n2)CC1
PXC50 (MAX_EFFECT 17.85714286): < 4
PXC50 (MAX_EFFECT 18.43434343): < 4

CCOC(=O)N1CCN(c2nc(CCN)nc3sc(C)c(C)c23)CC1
PXC50 (BOTTOM 0.0282, HILLSLOPE 1.091908383, MAX_EFFECT 72.32375979, TOP 100.0): 4.33
PXC50 (BOTTOM 1.098813228, HILLSLOPE 1.170601195, MAX_EFFECT 79.37336815, TOP 100.0): 4.4

CS(=O)(=O)N1CCN(c2ccc3ccc(C(=O)NCC(=O)N4CCOCC4)cn23)CC1
PXC50 (BOTTOM 0.290613171, HILLSLOPE 1.637678219, MAX_EFFECT 51.19617225, TOP 53.26483222): 4.83
PXC50 (BOTTOM 5.655540606, HILLSLOPE 2.540340494, MAX_EFFECT 56.3071298, TOP 55.42961413): 4.8

COCCNc1nc(-n2nc(C)cc2C)nc2sc3c(c12)CCCC3
PXC50 (BOTTOM 1.301145561, HILLSLOPE 1.464534306, MAX_EFFECT 52.38095238, TOP 100.0): 4.33
PXC50 (BOTTOM -0.0791, HILLSLOPE 1.372664479, MAX_EFFECT 81.02766798, TOP 100.0): 4.48

CS(=O)(=O)N1CCN(c2ccc3ccc(C(=O)NCCn4cccn4)cn23)CC1
PXC50 (BOTTOM 1.569537618, HILLSLOPE 2.334941078, MAX_EFFECT 65.07177033, TOP 65.29640188): 4.95
PXC50 (BOTTOM 7.030389685, HILLSLOPE 2.531896239, MAX_EFFECT 68.73857404, TOP 69.44063033): 4.79
